Bioassay records deposited in PubChem by several laboratories.
Rows were chosen to be rich in hits. Some 0.5% of all compounds tested hit in one or more screens of this group.
E coli growth-1: counter-screen for AddAB inhibitors: E. coli growth inhibition; E. coli V3065 growth, OD600 absorbance, 18 h; inhibition, % at 11.9 µM; 330,000 tested, 0.27% active;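 active means inhibition above the campaign's mean inhibition across all tested compounds plus 3 SD, cut at about 9.9% in these data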;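 further: uninfected addAB+ strain grown without phage in ampicillin broth; 0% = DMSO wells and 100% = ciprofloxacin 0.95 µg/ml wells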
Tat transport: E. coli Tat transport inhibition. E. coli MC4100 TorA-mCherry Tat export, fluorescence. inhibition, % at 10 µM. 340,000 tested, 0.036% active;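 active means mean replicate inhibition at least 50% and at least half of replicates individually reaching 50%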;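 further: exported cargo escapes ClpAP degradation while cytoplasmic cargo is degraded and loses fluorescence; 0% = median of neutral control wells and 100% = median of NaSCN control wells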
phage Ecoli inh: E. coli growth loss with phage present; inhibition, % at 11.9 µM; AID 651602; growth absorbance; 360,000 tested, 0.26% active; in the data active means inhibition above about 11%
E coli growth-2: E. coli growth inhibition; Escherichia coli growth, OD600, 23 h; active compounds read low; OD600 absorbance (test concentration not listed); 330,000 tested, 0.21% active;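 active means OD600 absorbance below the run mean of sample wells minus 3.6 SD, in any replicate, cut at about 0.56 in these data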
AddAB inh: less growth of phage-infected E. coli with AddAB; inhibition, % at 11.9 µM; E. coli expressing H. pylori AddAB, absorbance growth; 330,000 tested, 0.29% active; in the data active means inhibition above about 12%;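 further: 0% = vehicle wells of infected cells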
RecBCD conf: growth loss of phage-infected V66 E. coli, RecBCD confirmation screen; shares compounds with phage Ecoli inh; E. coli V66 + T4 2- phage, growth OD; inhibition, % at 11.9 µM; 890 tested, 45% active; AID 651982;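 active means mean inhibition over triplicates exceeding the hit threshold derived in the original primary screen, cut at about 11% in these data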
Ecoli viability: bacterial viability inhibition counter-screen for RecBCD | inhibition, % at 11.9 µM | shares compounds with phage Ecoli inh | 890 tested, 29% active | E. coli viability, absorbance (OD) growth; in the data active means inhibition above about 20%;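 further: E. coli strain V66 grown with compound alone and no phage infection; 0% = bacteria with DMSO vehicle only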
AddAB counter: growth loss of phage-infected AddAB E. coli, RecBCD counter-screen | shares compounds with phage Ecoli inh | E. coli expressing H. pylori AddAB + T4 phage, OD growth; gene 2 mutant T4, recBCD-deleted host | inhibition, % at 11.9 µM | 890 tested, 45% active | AID 651984;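 active means mean inhibition above the solvent-only control wells' mean plus 3 SD, cut at about 22% in these data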;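 further: higher means less bacterial growth from phage killing when AddAB is blocked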
The depositor's hits bear a star.

O=C(NNC(=O)c1ccc2ccccc2c1O)Nc1ccc(F)cc1 was read as E coli growth-1 9.0, Tat transport -2.4, phage Ecoli inh 11.7*, E coli growth-2 0.734, AddAB inh 10.4, RecBCD conf 5.1, Ecoli viability 5.9 and AddAB counter 8.3.
For CC(CCCO)=NNc1ccc([N+](=O)[O-])cc1[N+](=O)[O-] the results were E coli growth-2 0.688.
`CC1CCCC(C)N1c1nnc(NC(=O)c2cc(-c3ccc(Br)cc3)on2)s1` (stereo not drawn) gave E coli growth-1 -0.4, Tat transport 4.3, phage Ecoli inh 94.9*, AddAB inh 4.0, RecBCD conf -3.8, Ecoli viability -4.8 and AddAB counter 6.3.
For O=C(CSc1nc2ccc(Cl)cc2[nH]1)Nc1ccc2c(c1)CCC2 the results were E coli growth-1 0.2, Tat transport 2.4, phage Ecoli inh 4.3 and AddAB inh 4.5.
CCC(NC(=O)Nc1nnc(C(F)(F)F)s1)(C(F)(F)F)C(F)(F)F was read as E coli growth-1 9.3, Tat transport -20.7, phage Ecoli inh 12.4*, E coli growth-2 0.607, AddAB inh 5.1, RecBCD conf 9.9, Ecoli viability 10.4 and AddAB counter 9.3.
For CCCCOC(=O)c1ccc(NC(=S)N2CCN(c3ncc4c(=O)c(C(=O)O)cn(CC)c4n3)CC2)cc1 the results were E coli growth-1 4.5, Tat transport 1.7, phage Ecoli inh 3.4, E coli growth-2 0.65 and AddAB inh 3.2.
Screening Cc1ccc(/C=C/C(=O)c2ccccc(=O)c2O)c(C)c1 returned E coli growth-1 2.4, Tat transport 1.2, phage Ecoli inh 12.7*, E coli growth-2 0.667, AddAB inh 7.1, RecBCD conf 3.6, Ecoli viability 5.5 and AddAB counter 0.7.
For CNC(CC(C)C)C(=O)NC1C(=O)NC(CC(N)=O)C(=O)NC2C(=O)NC3C(=O)NC(C(=O)NC(C(=O)O)c4cc(O)cc(O)c4-c4cc3ccc4O)C(O)c3ccc(c(Cl)c3)Oc3cc2cc(c3OC2OC(CO)C(O)C(O)C2OC2CC(C)(N)C(O)C(C)O2)Oc2ccc(cc2Cl)C1O (stereo not drawn) the results were E coli growth-1 1.3, Tat transport -34.8, phage Ecoli inh 11.4*, AddAB inh -1.9, RecBCD conf 4.2, Ecoli viability 7.6 and AddAB counter 15.3.
CO[C@@]1(NC(=O)CSCC#N)C(=O)N2C(C(=O)O)=C(CSc3nnnn3C)CSC21 (stereo partly drawn) was read as E coli growth-2 0.605.
Screening O=C1CCC(c2ccccc2)=NN1 returned E coli growth-1 -2.3, Tat transport -5.1, phage Ecoli inh -0.1, E coli growth-2 0.698 and AddAB inh 2.4.
`CCOC(=O)N1CCN(Cc2ccc(O)c3ncccc23)CC1` gave E coli growth-1 3.4, phage Ecoli inh 7.5, E coli growth-2 0.75 and AddAB inh 2.0.
For C/C=N/NC(=O)c1cc(Br)ccc1O the results were E coli growth-1 -0.3, Tat transport -2.9, phage Ecoli inh 1.6 and AddAB inh 1.4.
`O=C1NC(=S)S/C1=C\C=C\c1ccc([N+](=O)[O-])o1` gave Tat transport 67.6*, phage Ecoli inh 95.7*, E coli growth-2 0.0705*, RecBCD conf 99.3*, Ecoli viability 99.2* and AddAB counter 99.2*.
`C=C(C)CNC(=O)C1CCC(=O)N(CCCc2ccccc2)C1` (stereo not drawn) gave E coli growth-1 0.3, Tat transport -13.5, phage Ecoli inh 30.1*, AddAB inh 0.2, RecBCD conf -1.0, Ecoli viability -0.9 and AddAB counter -0.9.
For O=C(CCc1ccccc1)NC(c1cccs1)c1cc(Cl)c2cccnc2c1O (stereo not drawn) the results were Tat transport -12.3, phage Ecoli inh 16.8*, E coli growth-2 0.642, RecBCD conf 8.6, Ecoli viability 9.2 and AddAB counter 14.2.
`CCCCN1C(N)=NCC1c1ccccc1` (stereo not drawn) gave E coli growth-2 0.691.
Screening O=[N+]([O-])c1ccc(SNc2ccccc2)c([N+](=O)[O-])c1 returned Tat transport 3.3 and phage Ecoli inh 3.0.
Cc1ccc(-c2n[nH]c(=S)n2N=Cc2c(C)[nH]n(-c3ccccc3)c2=O)cc1 was read as E coli growth-2 0.641.
Screening Oc1c(Br)cc(Br)c2cccnc12 returned Tat transport -9.6, phage Ecoli inh 44.3*, RecBCD conf 60.3*, Ecoli viability 68.2* and AddAB counter 53.0*.
